These results are taken from PubChem BioAssay (NCI).

Some test systems named below: SR leukemia; RPMI-8226 leukemia; OVCAR-8 ovarian; OVCAR-5 ovarian; OVCAR-4 ovarian; SK-OV-3 ovarian; IGROV1 ovarian; OVCAR-3 ovarian; HS 578T breast; NCI/ADR-RES ovarian; T-47D breast; BT-549 breast; SW-620 colon; MCF7 breast; HCT-116 colon; HCC-2998 colon; KM12 colon; MDA-MB-468 breast; MDA-MB-435 melanoma.
What all share (assay): NCI-60 one-dose screen, 48 h (100 = growth as untreated, 0 = no growth, -100 = all killed)
Conditions in all cases: 10 µM unless noted

The panel holds about 83,000 compounds, 20% with a hit somewhere; the sample as a whole holds those more often.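 Assay: single dose, 48 h. Readout: percent growth (0 = no net growth; negative = cell death). Active: <10.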 A number with no mark means an inactive call. The source made the active and inactive calls.

As to `O=C1c2c(c3c4cc(F)ccc4oc3c3[nH]c4ccc(Br)cc4c23)C(=O)N1O`, the growth in the assay with SR leukemia was 4.45% (active); with RPMI-8226 leukemia, 34.2%; with OVCAR-8 ovarian, 19.8%; in the assay with OVCAR-5 ovarian, 108%; in the assay with OVCAR-4 ovarian, 76.6%; in the assay on SK-OV-3 ovarian it was 4.35% (active). For the same molecule, the growth in the assay on IGROV1 ovarian is 46.3%; with OVCAR-3 ovarian, 67.2%; in the assay on HS 578T breast, -4.24% (active); in the assay with NCI/ADR-RES ovarian, 30.7%; in the assay with T-47D breast, 23.9%; with BT-549 breast it was 1.19% (active). Besides, the growth is 34.9% in the assay with SW-620 colon; 15.6% in the assay with MCF7 breast; 34.5% in the assay on HCT-116 colon; 63.5% in the assay on HCC-2998 colon; 34.5% with KM12 colon; 46.4% in the assay on MDA-MB-468 breast.
Turning to `C=C1CC[C@@H]2[C@]3(C)COC(c4cn[nH]c4-c4ccc(OC)cc4)O[C@@H]3CC[C@@]2(C)[C@@H]1C/C=C1/C(=O)OCC1O` (stereo partly drawn), the growth in the assay on SR leukemia was -29.9% (active); in the assay with RPMI-8226 leukemia, -27% (active); in the assay on OVCAR-8 ovarian, -3.29% (active); with OVCAR-5 ovarian it was -27.1% (active); with OVCAR-4 ovarian, 3.78% (active); in the assay on SK-OV-3 ovarian, 6.09% (active). For the same molecule, the growth with IGROV1 ovarian is 17.1%; in the assay with OVCAR-3 ovarian, 5.62% (active); with NCI/ADR-RES ovarian, 16.7%; in the assay with T-47D breast it was 6.85% (active); in the assay with BT-549 breast it was -32.9% (active); in the assay on MDA-MB-435 melanoma it was -52.2% (active). The growth with MCF7 breast is 2.05% (active); with HCT-116 colon it was -19% (active); in the assay with HCC-2998 colon, -24.2% (active); in the assay on KM12 colon, -5.21% (active); in the assay with MDA-MB-468 breast it was -7.84% (active).
Take `NS(=O)(=O)c1ccc(-n2cc(-c3cccc(NC(=O)c4cc(C(F)(F)F)cc(C(F)(F)F)c4)c3)nn2)cc1`: the growth in the assay on SR leukemia was 47.4%; in the assay with RPMI-8226 leukemia, 90%; in the assay with OVCAR-8 ovarian, 40.7%; with OVCAR-5 ovarian, 70.5%; in the assay on OVCAR-4 ovarian it was 85.9%; in the assay with SK-OV-3 ovarian, 68.4%. Besides, the growth in the assay on IGROV1 ovarian is 63.1%; in the assay on OVCAR-3 ovarian it was 78.5%; in the assay with NCI/ADR-RES ovarian, 81.6%; with T-47D breast, 60.3%; with BT-549 breast, 98.7%; with MDA-MB-435 melanoma it was 87.8%. Besides, the growth is 59.6% in the assay on MCF7 breast; 46.7% in the assay with HCT-116 colon; 65.3% in the assay on HCC-2998 colon; 21.9% in the assay with KM12 colon; 55.1% with MDA-MB-468 breast.
In the case of `COc1ccc(/C=C/c2nc3ccccc3nc2Nc2cccc(C)c2)cc1`, the growth in the assay with SR leukemia was 85.8%; in the assay with RPMI-8226 leukemia, 95.7%; in the assay on OVCAR-8 ovarian, 98%; in the assay with OVCAR-5 ovarian it was 108%; in the assay on OVCAR-4 ovarian it was 91.6%; with SK-OV-3 ovarian, 95.9%. The growth in the assay on IGROV1 ovarian is 82.1%; with OVCAR-3 ovarian, 104%; in the assay with HS 578T breast, 92.3%; with NCI/ADR-RES ovarian, 105%; with T-47D breast, 77.7%; in the assay on BT-549 breast, 99.9%. Moreover, the growth with SW-620 colon was 95.3%; in the assay on MCF7 breast it was 67.3%; in the assay with HCT-116 colon, 87.3%; in the assay on HCC-2998 colon it was 116%; in the assay with KM12 colon it was 97.2%; in the assay with MDA-MB-468 breast it was 101%.
Regarding `CC(=O)Nc1cccc(Nc2nccc(N[C@@H](C)c3ccccc3)n2)c1`, the growth was 2.48% (active) with SR leukemia; 8.53% (active) in the assay on RPMI-8226 leukemia; 9.3% (active) in the assay with OVCAR-8 ovarian; 34.2% in the assay with OVCAR-5 ovarian; 50.7% in the assay with OVCAR-4 ovarian; 38.9% in the assay with SK-OV-3 ovarian. Also, the growth is 15.9% with IGROV1 ovarian; 18% with OVCAR-3 ovarian; 3.58% (active) in the assay with NCI/ADR-RES ovarian; 40.2% with T-47D breast; 9.69% (active) in the assay with BT-549 breast; 18.7% with MDA-MB-435 melanoma. The growth in the assay with MCF7 breast is 16.5%; in the assay on HCT-116 colon, 9.73% (active); with HCC-2998 colon, 27.1%; with KM12 colon it was 3.5% (active); in the assay with MDA-MB-468 breast, 18.1%.
Consider `O=C(C1=CNC(=S)NC1c1ccc(O)cc1)c1cc2ccccc2oc1=O` (stereo not drawn), for which the growth in the assay with SR leukemia was 75.5%; in the assay on RPMI-8226 leukemia it was 88.7%; in the assay on OVCAR-8 ovarian, 100%; in the assay on OVCAR-5 ovarian it was 109%; in the assay with OVCAR-4 ovarian, 96.1%; in the assay with SK-OV-3 ovarian, 93.2%. For the same molecule, the growth in the assay with IGROV1 ovarian was 108%; with OVCAR-3 ovarian it was 101%; in the assay with HS 578T breast, 97.8%; in the assay with NCI/ADR-RES ovarian, 106%; in the assay with T-47D breast it was 112%; with BT-549 breast, 83.7%. Also, the growth in the assay with SW-620 colon is 104%; in the assay with HCT-116 colon it was 101%; in the assay with HCC-2998 colon, 102%; with KM12 colon, 95.8%.
`CC(C)CSc1nc(NCCc2c[nH]c3ccccc23)c(C#N)c(-c2ccccc2)n1`: the growth was -10.2% (active) with SR leukemia; 35.8% in the assay with RPMI-8226 leukemia; 76.9% with OVCAR-8 ovarian; 85.6% in the assay on OVCAR-5 ovarian; 77.2% in the assay with OVCAR-4 ovarian; 86.7% in the assay with SK-OV-3 ovarian. For the same molecule, the growth with IGROV1 ovarian was 104%; with OVCAR-3 ovarian, 93.5%; in the assay on HS 578T breast, 48.2%; in the assay with NCI/ADR-RES ovarian, 53.5%; with T-47D breast, 30.9%; with BT-549 breast, 92.6%. For the same molecule, the growth with SW-620 colon is 36.1%; in the assay on MCF7 breast it was 20.1%; with HCT-116 colon, 11.6%; in the assay on HCC-2998 colon, 43.5%; in the assay with KM12 colon, 35.3%; in the assay with MDA-MB-468 breast it was 20.8%.
Turning to `Cn1cc(-c2cc(N)n3nc(-c4c[nH]c5ccccc45)cc3n2)c2cc(Br)cnc21`, the growth was -29.5% (active) in the assay with SR leukemia; -14.8% (active) with RPMI-8226 leukemia; -22.6% (active) in the assay with OVCAR-8 ovarian; -77.6% (active) with OVCAR-5 ovarian; 5.89% (active) in the assay with OVCAR-4 ovarian; -34.6% (active) with SK-OV-3 ovarian. In addition, the growth in the assay on IGROV1 ovarian is -41.9% (active); in the assay with OVCAR-3 ovarian it was -66% (active); with HS 578T breast, -17.5% (active); with NCI/ADR-RES ovarian it was -44.6% (active); in the assay with T-47D breast, -56% (active); in the assay on BT-549 breast, -87.8% (active). Also, the growth is -69.1% (active) in the assay on SW-620 colon; -90.7% (active) with HCT-116 colon; -94.3% (active) in the assay on HCC-2998 colon; -60.9% (active) with KM12 colon; -88.5% (active) with MDA-MB-468 breast.
